Results taken from the supplement of paper PMC7411054.
Counter-ions that a name gives are not always drawn.

How the values were obtained:
Conditions in all cases: treatment time: 24 h
WPMY1-GM130-SQSTM1 [1] = assay: lowest phenotypically active concentration; higher = less potent
Outline: (§1)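 Cells from fifteen gene-edited reporter lines (A549, HepG2 and WPMY1) were treated for 24 h at 0.3, 1, 3 or 9 µM and imaged live, four wells per condition. Features were normalised per well to solvent control wells. A condition deviated if ≥3 of 4 wells passed the 95th percentile of control Euclidean distances and was reproducible if its median replicate Pearson correlation beat the 95th percentile of non-replicates; phenotypic activity needed both.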

A549-ACTB-RAB5A = assay: phenotypically active (imaging signature differs from DMSO and reproducible) at any of 0.3-9 uM (binary (1 = active, 0 = inactive)); higher = active
Outline: as §1

A549-CANX-COX4 = assay: as above
Outline: as §1

A549-GM130-SQSTM1 = assay: as above
Outline: as §1

A549-TP53BP1-CLTA = assay: as above
Outline: as §1

A549-TUBA1B-RELA = assay: as above
Outline: as §1

HepG2-ACTB-RAB5A = assay: as above
Outline: as §1

HepG2-CANX-COX4 = assay: as above
Outline: as §1

HepG2-GM130-SQSTM1 = assay: as above
Outline: as §1

HepG2-TP53BP1-CLTA = assay: as above
Outline: as §1

HepG2-TUBA1B-RELA = assay: as above
Outline: as §1

WPMY1-ACTB-RAB5A [2] = assay: as above
Outline: as §1

WPMY1-CANX-COX4 [3] = assay: as above
Outline: as §1

WPMY1-GM130-SQSTM1 [4] = assay: as above
Outline: as §1

WPMY1-TP53BP1-CLTA = assay: as above
Outline: as §1

WPMY1-TUBA1B-RELA [5] = assay: as above
Outline: as §1

WPMY1-ACTB-RAB5A [6] = assay: lowest phenotypically active concentration; higher = less potent
Outline: as §1

WPMY1-CANX-COX4 [7] = assay: as above
Outline: as §1

WPMY1-TUBA1B-RELA [8] = assay: as above
Outline: as §1

Cc1cccc(CCN2CCC(C(=O)c3ccc(NS(C)(=O)=O)cc3)CC2)n1
active: phenotypically active (WPMY1-GM130-SQSTM1 [4]) 1
inactive: phenotypically active (A549-ACTB-RAB5A) 0 | phenotypically active (A549-CANX-COX4) 0 | phenotypically active (A549-GM130-SQSTM1) 0 | phenotypically active (A549-TP53BP1-CLTA) 0 | phenotypically active (A549-TUBA1B-RELA) 0 | phenotypically active (HepG2-ACTB-RAB5A) 0 | phenotypically active (HepG2-CANX-COX4) 0 | phenotypically active (HepG2-GM130-SQSTM1) 0 | phenotypically active (HepG2-TP53BP1-CLTA) 0 | phenotypically active (HepG2-TUBA1B-RELA) 0 | phenotypically active (WPMY1-ACTB-RAB5A [2]) 0 | phenotypically active (WPMY1-CANX-COX4 [3]) 0 | phenotypically active (WPMY1-TP53BP1-CLTA) 0 | phenotypically active (WPMY1-TUBA1B-RELA [5]) 0
3 µM: lowest phenotypically active concentration (WPMY1-GM130-SQSTM1 [1])

NC(=O)c1ccc(I)c([N+](=O)[O-])c1
active: phenotypically active (HepG2-GM130-SQSTM1) 1
inactive: phenotypically active (A549-ACTB-RAB5A) 0 | phenotypically active (A549-CANX-COX4) 0 | phenotypically active (A549-GM130-SQSTM1) 0 | phenotypically active (A549-TP53BP1-CLTA) 0 | phenotypically active (A549-TUBA1B-RELA) 0 | phenotypically active (HepG2-ACTB-RAB5A) 0 | phenotypically active (HepG2-CANX-COX4) 0 | phenotypically active (HepG2-TP53BP1-CLTA) 0 | phenotypically active (HepG2-TUBA1B-RELA) 0 | phenotypically active (WPMY1-ACTB-RAB5A [2]) 0 | phenotypically active (WPMY1-CANX-COX4 [3]) 0 | phenotypically active (WPMY1-GM130-SQSTM1 [4]) 0 | phenotypically active (WPMY1-TP53BP1-CLTA) 0 | phenotypically active (WPMY1-TUBA1B-RELA [5]) 0

CC(C)Cc1ccc(C(C)C(=O)O)cc1 (configuration not stated) [ibuprofen]
inactive: phenotypically active (A549-ACTB-RAB5A) 0 | phenotypically active (A549-CANX-COX4) 0 | phenotypically active (A549-GM130-SQSTM1) 0 | phenotypically active (A549-TUBA1B-RELA) 0 | phenotypically active (HepG2-ACTB-RAB5A) 0 | phenotypically active (HepG2-CANX-COX4) 0 | phenotypically active (HepG2-GM130-SQSTM1) 0 | phenotypically active (HepG2-TUBA1B-RELA) 0 | phenotypically active (WPMY1-ACTB-RAB5A [2]) 0 | phenotypically active (WPMY1-CANX-COX4 [3]) 0 | phenotypically active (WPMY1-GM130-SQSTM1 [4]) 0 | phenotypically active (WPMY1-TUBA1B-RELA [5]) 0

CN(CCOc1ccc(NS(C)(=O)=O)cc1)CCc1ccc(NS(C)(=O)=O)cc1 [dofetilide]
inactive: phenotypically active (A549-ACTB-RAB5A) 0 | phenotypically active (A549-CANX-COX4) 0 | phenotypically active (A549-GM130-SQSTM1) 0 | phenotypically active (A549-TUBA1B-RELA) 0 | phenotypically active (HepG2-ACTB-RAB5A) 0 | phenotypically active (HepG2-CANX-COX4) 0 | phenotypically active (HepG2-GM130-SQSTM1) 0 | phenotypically active (HepG2-TUBA1B-RELA) 0 | phenotypically active (WPMY1-ACTB-RAB5A [2]) 0 | phenotypically active (WPMY1-CANX-COX4 [3]) 0 | phenotypically active (WPMY1-GM130-SQSTM1 [4]) 0 | phenotypically active (WPMY1-TUBA1B-RELA [5]) 0

CC(C)C(=O)Nc1ncc(-c2cc(C(F)F)nn2-c2c(Cl)cccc2Cl)s1
3 µM: lowest phenotypically active concentration (WPMY1-CANX-COX4 [7]) | lowest phenotypically active concentration (WPMY1-TUBA1B-RELA [8])
inactive: phenotypically active (A549-CANX-COX4) 0 | phenotypically active (A549-GM130-SQSTM1) 0 | phenotypically active (A549-TUBA1B-RELA) 0 | phenotypically active (HepG2-GM130-SQSTM1) 0 | phenotypically active (HepG2-TUBA1B-RELA) 0
9 µM: lowest phenotypically active concentration (WPMY1-ACTB-RAB5A [6]) | lowest phenotypically active concentration (WPMY1-GM130-SQSTM1 [1])
active: phenotypically active (A549-ACTB-RAB5A) 1 | phenotypically active (HepG2-ACTB-RAB5A) 1 | phenotypically active (HepG2-CANX-COX4) 1 | phenotypically active (WPMY1-ACTB-RAB5A [2]) 1 | phenotypically active (WPMY1-CANX-COX4 [3]) 1 | phenotypically active (WPMY1-GM130-SQSTM1 [4]) 1 | phenotypically active (WPMY1-TUBA1B-RELA [5]) 1

CC[C@@H]1C(=O)OC[C@@H]1Cc1cncn1C [Pilocarpine hydrochloride]
inactive: phenotypically active (A549-CANX-COX4) 0 | phenotypically active (A549-TP53BP1-CLTA) 0 | phenotypically active (HepG2-ACTB-RAB5A) 0 | phenotypically active (HepG2-CANX-COX4) 0 | phenotypically active (HepG2-GM130-SQSTM1) 0 | phenotypically active (HepG2-TP53BP1-CLTA) 0 | phenotypically active (HepG2-TUBA1B-RELA) 0 | phenotypically active (WPMY1-ACTB-RAB5A [2]) 0 | phenotypically active (WPMY1-CANX-COX4 [3]) 0 | phenotypically active (WPMY1-GM130-SQSTM1 [4]) 0 | phenotypically active (WPMY1-TP53BP1-CLTA) 0 | phenotypically active (WPMY1-TUBA1B-RELA [5]) 0

CNCC(O)c1ccc(OC(=O)C(C)(C)C)c(OC(=O)C(C)(C)C)c1 (configuration not stated) [dipivefrine]
9 µM: lowest phenotypically active concentration (WPMY1-GM130-SQSTM1 [1])
active: phenotypically active (WPMY1-GM130-SQSTM1 [4]) 1
inactive: phenotypically active (A549-ACTB-RAB5A) 0 | phenotypically active (A549-CANX-COX4) 0 | phenotypically active (A549-GM130-SQSTM1) 0 | phenotypically active (A549-TP53BP1-CLTA) 0 | phenotypically active (A549-TUBA1B-RELA) 0 | phenotypically active (HepG2-ACTB-RAB5A) 0 | phenotypically active (HepG2-CANX-COX4) 0 | phenotypically active (HepG2-GM130-SQSTM1) 0 | phenotypically active (HepG2-TP53BP1-CLTA) 0 | phenotypically active (HepG2-TUBA1B-RELA) 0 | phenotypically active (WPMY1-ACTB-RAB5A [2]) 0 | phenotypically active (WPMY1-CANX-COX4 [3]) 0 | phenotypically active (WPMY1-TP53BP1-CLTA) 0 | phenotypically active (WPMY1-TUBA1B-RELA [5]) 0

NC(=O)c1sc2c([N+](=O)[O-])cc(C(F)(F)F)cc2[n+]1[O-] [Cyclapolin 9]
9 µM: lowest phenotypically active concentration (WPMY1-GM130-SQSTM1 [1]) | lowest phenotypically active concentration (WPMY1-TUBA1B-RELA [8])
inactive: phenotypically active (A549-ACTB-RAB5A) 0 | phenotypically active (A549-CANX-COX4) 0 | phenotypically active (A549-GM130-SQSTM1) 0 | phenotypically active (A549-TP53BP1-CLTA) 0 | phenotypically active (A549-TUBA1B-RELA) 0 | phenotypically active (HepG2-ACTB-RAB5A) 0 | phenotypically active (HepG2-CANX-COX4) 0 | phenotypically active (HepG2-GM130-SQSTM1) 0 | phenotypically active (HepG2-TP53BP1-CLTA) 0 | phenotypically active (HepG2-TUBA1B-RELA) 0 | phenotypically active (WPMY1-ACTB-RAB5A [2]) 0 | phenotypically active (WPMY1-CANX-COX4 [3]) 0 | phenotypically active (WPMY1-TP53BP1-CLTA) 0
active: phenotypically active (WPMY1-GM130-SQSTM1 [4]) 1 | phenotypically active (WPMY1-TUBA1B-RELA [5]) 1

CCCCc1c(O)n(-c2ccccc2)n(-c2ccccc2)c1=O [phenylbutazone]
inactive: phenotypically active (A549-ACTB-RAB5A) 0 | phenotypically active (A549-CANX-COX4) 0 | phenotypically active (A549-GM130-SQSTM1) 0 | phenotypically active (A549-TP53BP1-CLTA) 0 | phenotypically active (A549-TUBA1B-RELA) 0 | phenotypically active (HepG2-ACTB-RAB5A) 0 | phenotypically active (HepG2-CANX-COX4) 0 | phenotypically active (HepG2-GM130-SQSTM1) 0 | phenotypically active (HepG2-TP53BP1-CLTA) 0 | phenotypically active (HepG2-TUBA1B-RELA) 0 | phenotypically active (WPMY1-ACTB-RAB5A [2]) 0 | phenotypically active (WPMY1-CANX-COX4 [3]) 0 | phenotypically active (WPMY1-TP53BP1-CLTA) 0 | phenotypically active (WPMY1-TUBA1B-RELA [5]) 0
≤ 0.3 µM: lowest phenotypically active concentration (WPMY1-GM130-SQSTM1 [1])
active: phenotypically active (WPMY1-GM130-SQSTM1 [4]) 1

Nc1nc2ccc(OC(F)(F)F)cc2s1 [riluzole]
inactive: phenotypically active (A549-CANX-COX4) 0 | phenotypically active (A549-TP53BP1-CLTA) 0 | phenotypically active (HepG2-ACTB-RAB5A) 0 | phenotypically active (HepG2-CANX-COX4) 0 | phenotypically active (HepG2-GM130-SQSTM1) 0 | phenotypically active (HepG2-TP53BP1-CLTA) 0 | phenotypically active (HepG2-TUBA1B-RELA) 0 | phenotypically active (WPMY1-ACTB-RAB5A [2]) 0 | phenotypically active (WPMY1-CANX-COX4 [3]) 0 | phenotypically active (WPMY1-GM130-SQSTM1 [4]) 0 | phenotypically active (WPMY1-TP53BP1-CLTA) 0 | phenotypically active (WPMY1-TUBA1B-RELA [5]) 0

C=C[C@H]1CN2CC[C@H]1C[C@@H]2[C@@H](O)c1ccnc2ccc(OC)cc12 [Quinidine hydrochloride monohydrate]
inactive: phenotypically active (A549-ACTB-RAB5A) 0 | phenotypically active (A549-CANX-COX4) 0 | phenotypically active (A549-GM130-SQSTM1) 0 | phenotypically active (A549-TUBA1B-RELA) 0 | phenotypically active (HepG2-ACTB-RAB5A) 0 | phenotypically active (HepG2-CANX-COX4) 0 | phenotypically active (HepG2-GM130-SQSTM1) 0 | phenotypically active (HepG2-TUBA1B-RELA) 0 | phenotypically active (WPMY1-ACTB-RAB5A [2]) 0 | phenotypically active (WPMY1-CANX-COX4 [3]) 0 | phenotypically active (WPMY1-GM130-SQSTM1 [4]) 0 | phenotypically active (WPMY1-TUBA1B-RELA [5]) 0

O=S(c1ccccc1)c1ccc2nnnn2n1 (configuration not stated)
inactive: phenotypically active (A549-CANX-COX4) 0 | phenotypically active (A549-GM130-SQSTM1) 0 | phenotypically active (A549-TUBA1B-RELA) 0 | phenotypically active (HepG2-ACTB-RAB5A) 0 | phenotypically active (HepG2-CANX-COX4) 0 | phenotypically active (HepG2-GM130-SQSTM1) 0 | phenotypically active (HepG2-TUBA1B-RELA) 0 | phenotypically active (WPMY1-ACTB-RAB5A [2]) 0 | phenotypically active (WPMY1-GM130-SQSTM1 [4]) 0
active: phenotypically active (A549-ACTB-RAB5A) 1 | phenotypically active (WPMY1-CANX-COX4 [3]) 1 | phenotypically active (WPMY1-TUBA1B-RELA [5]) 1
9 µM: lowest phenotypically active concentration (WPMY1-CANX-COX4 [7]) | lowest phenotypically active concentration (WPMY1-TUBA1B-RELA [8])

CCC1(c2ccccc2)NC(=O)N(C)C1=O (configuration not stated) [Mephenytoin]
inactive: phenotypically active (A549-CANX-COX4) 0 | phenotypically active (A549-TP53BP1-CLTA) 0 | phenotypically active (HepG2-ACTB-RAB5A) 0 | phenotypically active (HepG2-CANX-COX4) 0 | phenotypically active (HepG2-GM130-SQSTM1) 0 | phenotypically active (HepG2-TP53BP1-CLTA) 0 | phenotypically active (HepG2-TUBA1B-RELA) 0 | phenotypically active (WPMY1-ACTB-RAB5A [2]) 0 | phenotypically active (WPMY1-CANX-COX4 [3]) 0 | phenotypically active (WPMY1-GM130-SQSTM1 [4]) 0 | phenotypically active (WPMY1-TP53BP1-CLTA) 0 | phenotypically active (WPMY1-TUBA1B-RELA [5]) 0
